Only some compounds are listed: those with a hit (about 9.3% of all), similar ones and a draw of the others.
ELG1 genotox: induces genotoxicity in HEK293T cells with luciferase-tagged ELG1; HEK293T ELG1-luciferase reporter, luminescence, 16 h; Potency, µM (highest dose often 46 µM), without a hit: top-dose activity change, positive = activation, actives largely listed as activators; 330,000 tested, 1.3% active; also: % of control where 0% means no effect; nearly all actives have a fitted effect of over 60% in size
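Genotoxic stress is detected as increased luminescence from luciferase-tagged ELG1 in HEK293T cells, measured with ONE-Glo after a 16 hr treatment at 37 °C.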
Rab9 promoter act: Rab9 promoter activation; Huh7 Rab9 promoter-luciferase reporter, luminescence, 24 h; Potency, µM (titrated, usually from 9.22 µM), for inactives: top-dose activation, negative = inhibition, usual class: activators; 320,000 tested, 2.8% active; AID 485297; also: % of control where 0% means no effect; nearly all actives have a fitted effect of over 60% in size
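Promoter activation is measured as luciferase luminescence in Huh7 cells stably transfected with a Rab9 promoter–luciferase construct, following 24 h compound exposure at 37 °C and 10 min reagent incubation at ambient temperature.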
FLuc counter: counter-screen for miR-21 project: firefly luciferase inhibitors or activators. P08659. purified FLuc, Km substrates, luminescence inhibition. Potency, µM (highest dose often 57.5 µM), without a hit: at the highest dose activity change, negative = inhibition, usual class: inhibitors. 360,000 tested, 6.9% active. AID 588342;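 also: plate controls were vehicle for no effect and reference inhibitor for full effect; nearly all actives have a fitted effect of over 55% in size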
Target sequence (P08659 whole entry, looked up): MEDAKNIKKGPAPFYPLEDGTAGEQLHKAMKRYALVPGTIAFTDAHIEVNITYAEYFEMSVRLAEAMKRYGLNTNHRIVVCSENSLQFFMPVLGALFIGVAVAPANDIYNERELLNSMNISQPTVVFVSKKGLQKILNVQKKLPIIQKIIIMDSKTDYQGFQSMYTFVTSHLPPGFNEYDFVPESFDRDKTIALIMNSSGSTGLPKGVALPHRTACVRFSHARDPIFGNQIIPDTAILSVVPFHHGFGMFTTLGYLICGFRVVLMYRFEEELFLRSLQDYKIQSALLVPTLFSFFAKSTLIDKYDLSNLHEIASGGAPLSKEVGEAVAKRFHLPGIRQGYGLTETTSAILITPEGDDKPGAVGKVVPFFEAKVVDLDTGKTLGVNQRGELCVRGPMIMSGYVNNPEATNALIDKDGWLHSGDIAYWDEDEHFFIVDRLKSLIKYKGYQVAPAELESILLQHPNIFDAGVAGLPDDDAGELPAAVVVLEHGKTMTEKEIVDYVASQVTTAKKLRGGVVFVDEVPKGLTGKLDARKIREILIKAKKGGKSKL
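Biochemical qHTS of compounds, final roughly 60 µM downward over six points, against 10 nM purified firefly luciferase using Km concentrations of substrates (10 uM D-luciferin, 10 uM ATP) in Tris acetate pH 7.5 buffer; luminescence output.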
SMN2 splice enh: SMN2 splice variant enhancement. AID 1458. Potency, µM (doses to about 46.1 µM), for inactives: at the top dose activity change, positive = activation, hits mostly activators. HEK293 SMN2-luciferase splicing reporter, luminescence, 30-36 h. 210,000 tested, 2.8% active; also: % of control where 0% means no effect; nearly all actives have a fitted effect of over 55% in size
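HEK293 cells carry an SMN2 […]–luciferase reporter in which exon 7 inclusion puts luciferase in frame. Cells were plated 10-12 h before compound addition, then incubated 30-36 h at 37C. ONE-Glo luminescence was read; sodium butyrate at 4.5 mM final served as control.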
ELG1 repair inh: blocks ELG1-dependent DNA repair in HEK293T cells | HEK293T ELG1-luciferase reporter, luminescence, 16 h; DNA damage induced by 5-fluorouridine | Potency, µM (titrated, usually from 46.1 µM), without a hit: at the top dose activity change, negative = inhibition, usual class: inhibitors | 330,000 tested, 2.3% active | AID 504467; also: % is scaled to controls: 0 for no effect and ±100 for the full control effect; nearly all actives have a fitted effect of over 55% in size
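In this reporter screen, reduction of luminescence relative to DMSO vehicle indicated activity. Compounds and 5-fluorouridine were added together to 2,000 cells per well, incubated for 16 hr at 37 °C, then developed with ONE-Glo.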
NPC1 prom act: NPC1 promoter activation. Huh7 NPC1 promoter luciferase reporter, 24 h. Potency, µM (doses to about 9.22 µM), without a hit: top-dose activation, hits mostly activators. 320,000 tested, 2.4% active. AID 485313; also: % of control where 0% means no effect; nearly all actives have a fitted effect of over 60% in size
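Huh7 cells stably carrying NPC1 promoter–luciferase, plated in Opti-MEM with 10% FBS for 2 h, were exposed to compound in DMSO for 24 h at 37 °C; luciferase reagent was added for 10 min and luminescence read.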
* = called active by the depositor; ? = inconclusive; . = not tested or not shown; [ ] = dose if it differs, or a comment. Calls follow the shape of the dose curve; as a rule, active = well fitted curve in the direction sought with a large enough effect; inconclusive = small, poorly fitted or top-dose-only effect, or another doubt; inactive = no such curve, though single readings can be large; an effect the other way counts as inactive or inconclusive. Potency is read from the fitted curve at half-maximal effect.

SMILES	ELG1 genotox	Rab9 promoter act	FLuc counter	SMN2 splice enh	ELG1 repair inh	NPC1 prom act
O=[N+]([O-])c1ccccc1S(=O)(=O)NCCSCc1ccco1	-1.4%	-2.0%	.	.	-2.1%	-0.8%
CC(C)(C)OC(=O)N1CCC(c2c(C(=O)NCCN3CCOCC3)cnn2-c2ccc(F)cc2)CC1	.	.	-3.0%	.	.	.
CCOC(=O)c1sc2nc(C)nc(SCC(=O)N(CC)C3CCS(=O)(=O)C3)c2c1C (configuration not stated)	-2.9%	-7.6%	?	-59.8%	16.4µM*	-5.9%
NC(=O)CSc1nnc(-c2ccccc2F)n1C1CC1	2.5%	9.0%	0.7%	.	-0.1%	0.4%
O=C(O)c1ccc(NC(=O)c2ccc3c(c2)C(=O)N(c2ccccc2)C3=O)cc1	2.8%	-0.2%	15.1µM*	.	-7.5%	-2.2%
O=C(O)CCCCCNC(=O)Nc1ccc2c(c1)OCCO2	5.0%	-32.5%	9.53µM*	.	?	-0.5%
Cc1ccc(NC(=O)CSC(C)c2nc3ccccc3c(=O)[nH]2)cc1 (configuration not stated)	-2.0%	4.1%	-6.9%	.	15.6%	-0.5%
COc1ccc(NC(=O)c2cc3ccccc3o2)cn1	?	2.51µM*	13.5µM*	.	?	2.82µM*
O=C(NCc1ccc2c(c1)OCO2)c1nn2cccnc2c1Cl	.	.	3.7%	-1.4%	.	.
Cc1ccc(CN(C)C(=O)CCNS(=O)(=O)c2ccccc2)o1	2.0%	-9.2%	0.4%	.	29.1%	-4.5%
Cc1ccc(C(=O)COC(=O)COc2ccc(C)c(C)c2)cc1	2.4%	1.4%	?	.	15.2%	-1.5%
CC(C)Oc1ccc(CCC(=O)N/N=C/c2ccc3c(c2)OCO3)cc1	-6.3%	-2.3%	?	.	-9.0%	3.0%
NC(=O)c1sc2nc(-c3ccccc3)ccc2c1N	?	3.16µM*	2.13µM*	.	?	1.78µM*
CCOC(=O)c1cc(C(=O)Nc2ccccc2F)nn1C	4.47µM*	2µM*	8.49µM*	12.6µM*	?	2.24µM*
COc1ccc(S(=O)(=O)Nc2cccc3c2O[C@H](CN(C)C)[C@@H](C)CN([C@H](C)CO)C3=O)cc1	2.7%	.	.	.	16.0%	.
CSCC(=O)N1CCCC(CNC(=O)c2ccc(-c3ccccc3)cc2)C1 (configuration not stated)	-6.4%	-2.1%	21.3µM*	.	?	2.3%
CCOc1ccc(-c2nnc(-c3cccs3)o2)cc1OCC	?	?	?	23.5%	?	3.55µM*
CCOC(=O)CSc1nc2cc3c(cc2c(=O)n1CCCCCC(=O)NCc1ccc2c(c1)OCO2)OCO3	.	.	-6.4%	.	.	.
Nc1ccccc1Nc1c(F)c(F)nc(F)c1Cl	-5.1%	6.1%[1.84 µM]	-1.9%	.	-1.5%	-1.0%
COc1ccc(-c2nc(CN3CCC(C(=O)NCCCN4CCN(c5ccccc5F)CC4)CC3)c(C)o2)cc1OC	.	.	-1.2%	-57.3%	.	.
COc1ccc(CN2C(=O)c3ccccc3C(/C=N/OCc3ccc(Cl)cc3)C2=O)cc1 (configuration not stated)	-7.6%	-3.5%	21.3µM*	-60.7%	3.0%	-3.5%
COc1cc(/C=C2\SC(N3CCC(C)CC3)=NC2=O)ccc1O	18.3µM*	22.8%	10.7µM*	.	?	9.4%
COCCN(CC(=O)Nc1ccccc1C(F)(F)F)C(=O)/C=C/c1ccc2ccccc2n1	0.4%	-0.8%	-1.4%	.	1.8%	0.1%
Cc1ccc(NC(=S)NC(=O)C2CC2)c(C)c1	20.6µM*	?	15.1µM*	.	?	?
CCOC(=O)C1(Cc2cccc(OC)c2)CCCN(C(=O)c2ccccc2C)C1 (configuration not stated)	11.2%	?	26.9µM*	.	?	?
COc1ccc(-c2cc3ccc(O)c(CN4CCC(C)CC4)c3oc2=O)cc1OC	.	.	-1.1%	.	.	.

Compound activity (PubChem BioAssay)
